The nature of this experiment: PAX8-dependent cell viability loss – plate reader, dry powder, dose response (AID 743049). The conditions noted are these: PAX8-dependent cancer cell viability; series mostly up to 50 µM.

In PubChem BioAssay AID743049 (Broad Institute, 2013) one finds outcome data, which are given here for two molecules.

Results with a measured potency or affinity are listed apart. Inconclusive results are not listed. Calls of active or inactive are those of the source. How the calls were made is not given here.

Consider `Cc1ccccc1CNC(=O)C1CCCN(c2nnc(C)c3c(C)n(-c4ccccc4)nc23)C1` (configuration not stated), for which the outcome was inactive.

In the case of `COc1ccccc1C#Cc1ccc([C@@H]2[C@@H](C#N)N(C(=O)C3CCCCC3)[C@H]2CO)cc1`, the molecule was called inactive.
